# Measured values taken from PubChem BioAssay (NCI).
# Compounds without any hit were thinned out: in the full panel of roughly 83,000, 20% have a hit.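 Plates (96-well) were seeded with cells, treated with compound at one concentration, and incubated for 48 hours before percent growth was determined.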 Unmarked numbers belong to inactive results. Activity calls are given as the source filed them. Rule for the calls: active = growth percent below 10; inactive = the rest.
# Assays:
# Assay in all cases: NCI-60 one-dose screen, 48 h (100 = growth as untreated, 0 = no growth, -100 = all killed)
# Settings in all cases: 10 µM unless noted
# NCI-H226 lung = test system: NCI-H226 lung
# NCI-H322M lung = test system: NCI-H322M lung
# HOP-62 NSCLC = test system: HOP-62 NSCLC
# NCI-H460 lung = test system: NCI-H460 lung
# HOP-92 NSCLC = test system: HOP-92 NSCLC
# NCI-H522 lung = test system: NCI-H522 lung
# A549/ATCC NSCLC = test system: A549/ATCC NSCLC
# 786-0 renal = test system: 786-0 renal
# COLO 205 colon = test system: COLO 205 colon
Structure (SMILES),growth (NCI-H226 lung),growth (NCI-H322M lung),growth (HOP-62 NSCLC),growth (NCI-H460 lung),growth (HOP-92 NSCLC),growth (NCI-H522 lung),growth (A549/ATCC NSCLC),growth (786-0 renal),growth (COLO 205 colon)
NS(=O)(=O)c1ccc(Nc2nc(N/N=C/c3ccc4c(c3)OCO4)nc(Nc3ccccc3)n2)cc1,65%,61.3%,29%,2.83% (active),66%,60.8%,74.7%,61.1%,49.7%
O=S(=O)(NCCCNc1nccc(-c2[nH]c(-c3ccccc3)nc2-c2ccc(F)c(O)c2)n1)c1cccc(F)c1,96.7%,103%,116%,78%,94.6%,87.5%,92.4%,101%,96.3%
O=C1C(N2CCN(c3ccccc3)CC2)=C(Cl)C(=O)c2ncccc21,91.3%,95.2%,63.9%,38.7%,128%,-16.2% (active),91.5%,105%,65.2%
C#CCN(C)CCCOc1ccc(NCc2ccc(C(=O)NO)cc2)cc1Cl,46.6%,31.8%,24.8%,24.8%,-5.78% (active),13.7%,20%,38.9%,3.71% (active)
C#C[C@]1(O)CC[C@H]2[C@@H]3CC=C4c5sc(NCc6ccccc6)nc5CC[C@]4(C)[C@H]3CC[C@@]21C,75.6%,59.9%,14.1%,51.8%,23.1%,80%,52%,-72.3% (active),37%
COc1ccccc1Cn1cc(C#N)c(N)c1C(=O)c1ccc(Br)cc1,89.5%,94.6%,104%,96.4%,100%,89.5%,101%,102%,113%
COc1cc(-c2nc(-c3ccccc3)[nH]c2-c2ccnc(NCCCNS(=O)(=O)c3ccc(C)cc3)n2)ccc1F,75.7%,93.1%,150%,91.9%,122%,80%,74.2%,94.5%,96%
